# Compound activity (PubChem)
# Only some compounds are listed: those with a hit (about 8.3% of all), similar ones and a draw of the others.
# RORgamma inh: ROR gamma (mouse) transcription inhibition; Potency, µM (titrated, usually from 53.6 µM), usual class: inhibitors; Drosophila S2 Gal4-RORgamma UAS-luciferase reporter, 20 h; hit rate 5.4% among 310,000; also: nearly all actives have a fitted effect of over 60% in size
# Target sequence (P51450 whole entry, looked up, the tested form may be a part): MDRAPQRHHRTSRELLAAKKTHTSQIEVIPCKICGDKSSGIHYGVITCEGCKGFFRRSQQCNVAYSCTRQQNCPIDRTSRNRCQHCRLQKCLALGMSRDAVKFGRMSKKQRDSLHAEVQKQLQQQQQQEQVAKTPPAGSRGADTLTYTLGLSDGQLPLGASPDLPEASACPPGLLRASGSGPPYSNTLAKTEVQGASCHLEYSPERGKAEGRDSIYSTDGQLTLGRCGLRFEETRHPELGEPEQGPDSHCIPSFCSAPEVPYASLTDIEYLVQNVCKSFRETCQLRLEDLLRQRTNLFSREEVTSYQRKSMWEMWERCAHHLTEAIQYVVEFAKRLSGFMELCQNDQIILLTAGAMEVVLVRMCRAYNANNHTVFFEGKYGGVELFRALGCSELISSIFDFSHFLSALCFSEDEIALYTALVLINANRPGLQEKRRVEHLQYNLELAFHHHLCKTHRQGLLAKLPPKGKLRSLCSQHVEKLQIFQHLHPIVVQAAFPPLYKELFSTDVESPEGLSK
#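 Stably transfected Drosophila Schneider cells are the test system, with ROR gamma fused to Gal4 and luciferase under UAS control; luminescence is read after 20 hr of 700 uM copper sulfate induction at ambient temperature.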
# MCF10A rereplic: inducers of DNA re-replication in MCF 10A breast cells; MCF 10A DNA re-replication, Hoechst nuclear intensity, 48 h; Potency, µM (top dose mostly 46.1 µM), hits mostly activators; hit rate 2.9% among 350,000; also: nearly all actives have a fitted effect of over 50% in size
# BCR signal inh: chronic active BCR signaling inhibition; ABC-DLBCL IkBa-CBG/CBR reporter, luminescence ratio, 4 h; Potency, µM (highest dose often 46.1 µM), most hits filed as inhibitors; hit rate 0.05% among 340,000; AID 493014; active = well fitted inhibition curve with a large enough effect in the signal ratio, with a control signal flat, not every such curve was filed as active; inconclusive = small, poorly fitted or top-dose-only effect, or effect the other way, or a change in a side signal; the % refers to the signal ratio
#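 TMD8 human ABC-DLBCL cells with doxycycline-inducible IκBα–green luciferase fusion and unfused red luciferase, in 0.5% FBS medium; compounds up to 46 uM, 4 h at 37C. Green/red luminescence ratio, filter-overlap corrected, fitted to concentration-response curves.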
# VP16 counter: inhibits Gal4-VP16 luciferase reporter, ROR gamma counter-screen. Drosophila S2 Gal4-VP16 UAS-luciferase, luminescence, 20 h. Potency, µM (highest dose often 53.6 µM), hits mostly inhibitors. hit rate 3.5% among 310,000;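 also: Gal4-VP16 expression switched on by copper sulfate through the metallothionein promoter; nearly all actives have a fitted effect of over 50% in size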
# SW480 rerep: DNA re-replication induction in SW480 cells; hit rate 1.8% among 340,000; Potency, µM (doses to about 46.1 µM), usual class: activators; SW480 DNA re-replication, Hoechst DNA content imaging, 48 h; AID 624297; also: nearly all actives have a fitted effect of over 55% in size
#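 Per well, 250 cells were exposed to pinned compound for 48 hr. Nuclear DNA was visualised with Hoechst (40 min, 37 C) and total object intensity recorded by fluorescence scanning.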
# Giardia kill: Giardia lamblia killing. Giardia lamblia trophozoite viability. activity change, % at 7.66 µM, hits read low. hit rate 0.15% among 340,000. AID 540267; in the data active = activity change below about -80%; inconclusive = between about -30% and that limit;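 also: parasites exposed to compound for two days anaerobically before the ATP read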
#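 Giardia trophozoites, 100 cells per well, were exposed to compounds for 48 hrs at 37 deg C under anaerobic conditions; viability was then read as ATP content by bioluminescence after 15-30 min at room temperature.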
# Hits are given with their value; n = inactive; u = inconclusive; x = no result shown; [ ] = remark or other dose. Unless noted, calls follow the shape of the dose curve; as a rule, active = well fitted curve in the direction sought with a large enough effect; inconclusive = small, poorly fitted or top-dose-only effect, or another doubt; inactive = no such curve, though single readings can be large; an effect the other way counts as inactive or inconclusive.
SMILES,RORgamma inh,MCF10A rereplic,BCR signal inh,VP16 counter,SW480 rerep,Giardia kill
CCCNC(=S)Nc1ccc(F)cc1F,u,n,n,n,n,n
CCn1c(CSc2n[nH]c(N)n2)nc2cc(C(=O)O)ccc21,n,n,n,n,n,n
Cc1ccc(Cl)cc1NC1=NC(=S)N(C(C)C)C12CCCCC2,2.8µM,u,n,3.5µM,n,n
Oc1ccc(Br)cc1/C=N/Nc1nc(N2CCCCC2)nc(N2CCOCC2)n1,n,n,n,n,21µM,n
Clc1ccccc1-c1nc2ccccc2c2nc3ccccc3n12,n,n,n,20µM,n,n
Cc1ccc2nc(-c3cccc(Br)c3)cc(C(=O)NC3=NCCS3)c2c1,2.51µM,n,n,4.47µM,n,n
COc1ccc(NS(=O)(=O)c2cc(OC)ccc2OC)cc1,x,n,x,x,n,n
C/C(CC(C)(C)C1CCCCC1)=N\NC(N)=S,0.89µM,n,u,2.8µM,n,n
CC(C)C(=O)N1CCN(c2ccc(NC(=O)c3ccc([N+](=O)[O-])o3)cc2)CC1,n,2.6µM,u,u,n,u
Cc1ccc(S(=O)(=O)CCC(=O)OCC(=O)NCCc2ccccc2)cc1,x,u,n,x,n,n
O=C(c1ccc(Cn2c(=S)[nH]c3ccc(N4CCOCC4)cc3c2=O)cc1)N1CCN(c2ccc(F)cc2)CC1,u,4.6µM,n,n,n,n
Cc1nc(NCc2cccnc2)c2c3c(sc2n1)CC(C)CC3 (stereo not drawn),0.71µM,u,u,1.8µM,u,n
N#C/C(=C(/O)COC(=O)CSc1ccc2ccccc2c1)c1nc2ccccc2[nH]1,7.08µM,u,n,14.1µM,n,n
CC(=O)Nc1ccc(-c2sc(Nc3cccc4ccccc34)n[n+]2-c2ccccc2)cc1,n,n,n,n,n,n
Cc1cc(Cl)ccc1Oc1ccc(C(N)=O)cc1[N+](=O)[O-],n,u,n,n,n,n
O=[N+]([O-])c1ccc(/C=C/c2ccc3cccc(O)c3n2)cc1,2.5µM,n,u,u,u,n
CCCc1cc(C(=O)Nc2ccc(C(=O)c3ccc(C)cc3)cc2)n(C)n1,u,18.4µM,u,n,n,n
O=C(Nc1ccc(-c2cscn2)cc1)C1CCCN(Cc2ccccc2)C1 (stereo not drawn),1.8µM,u,u,n,29µM,n
COc1ccccc1/C=C1\SC(=S)N(CCC(=O)NCCCn2ccnc2)C1=O,16µM,n,u,n,n,n
Cn1c(=O)[nH]c2c(c1=O)CCO2,x,n,x,x,n,n
O=C(CCCn1c(=S)[nH]c2cc3c(cc2c1=O)OCO3)N1CCN(c2ccccn2)CC1,13µM,n,n,u,n,n
C=CCn1c(COc2ccc(CC)cc2)nnc1SC/C(O)=C(\C#N)c1nc2ccccc2[nH]1,11µM,u,n,u,n,u
CCOc1ccc(C(=O)Nc2cc(NC(=O)c3ccc(OCC)c(Cl)c3)cc(C(=O)O)c2)cc1Cl,n,n,n,n[10 µM],n,n
Oc1ccccc1-c1n[nH]c(=S)n1Cc1ccccc1,11.2µM,n,u,n,n,n
Cc1ccc(NC(=O)c2cc([N+](=O)[O-])ccc2N2CCOCC2)cc1S(=O)(=O)N1CCOCC1,n,n,n,n,n,n
SMILES,RORgamma inh,MCF10A rereplic,BCR signal inh,VP16 counter,SW480 rerep,Giardia kill
COc1ccc(/C=N/Nc2nc3ccccc3s2)cc1O,u,n,u,u,n,n
COc1ccc(S(=O)(=O)N2CCCCC2)cc1NC(=S)Nc1ccccc1,n,n,u,n,n,n
Nc1nonc1C(=O)NCCNC(=O)c1ccc(Cl)c(Cl)c1,n,n,n,n,n,n
COC1=C(N)C(=O)c2nc(-c3nc(C(=O)O)c(C)c(-c4ccc(OC)c(OC)c4O)c3N)ccc2C1=O,14µM,n,u,u,n,u
CCCCC(CC)C(=O)Nc1ncc([N+](=O)[O-])s1 (stereo not drawn),n,u,n,n,n,-91.3
CCc1ccc(Sc2cc(C(=O)NCc3cccc(OC)c3)c3ccccc3n2)cc1,x,x,n,x,x,x
Oc1ccc(Br)cc1-c1n[nH]c(=S)n1Cc1ccccc1,10µM,n,n,n,n,n
O=C(NCC1CCCO1)c1ccccc1 (stereo not drawn),n,n,x,n,n,n
COCc1cc(C)nc2sc(C(=O)Nc3ccc(OC)cc3)c(N)c12,u,u,n,u,u,n
COc1cccc(NC(=O)C2CCC2)c1,x,n,n,x,n,n
CCOC(=O)NC(=O)COC(=O)CCCSc1nc2ccccc2s1,7.08µM,n,u,8.91µM,n,n
O=C(CSc1nc(-c2ccccc2)cs1)NCc1ccco1,u,n,n,n,n,n
N#CC1=C(N)NC(=S)C(C(N)=O)C1c1ccccc1F (stereo not drawn),u,u,u,u,20.6µM,n
Oc1ccccc1-c1cncn1Cc1ccccc1,n,u,n,n,u,n
Cc1csc(NC(=O)COCC(=O)O)c1-c1nc2ccccc2s1,n,u,u,n,n,n
Cc1ccc(C(C)NC(=O)Cc2cccs2)c(C)c1 (stereo not drawn),n,u,n,n,n,n
CCn1c(=O)c2ccccc2n2c(SCC(N)=O)nnc12,x,n,n,x,n,n
COc1cccc(-n2cnc(=O)c3cccnc32)c1,n,n,n,n,n,n
O=C(Nc1ccc(F)cc1)Nc1nnc(-c2ccncc2)s1,n,n,n,n,u,n
CCOC(=O)CN1C=C(c2ccc3ccccc3n2)C(C[N+](=O)[O-])c2ccccc21 (stereo not drawn),n,16.4µM,u,n,u,n
c1cc2c3c(cccc3c1)C(N1CCCCC1)=N2,u,n,n,n,n,n
Nc1cccc(-c2cnc3ccccc3n2)c1,n,n,n,u,n,n
CN(Cc1ccccn1)Cc1cn(Cc2ccccc2)nc1-c1ccc2c(c1)OCO2,n,n,n,n,n,n
CCOc1ccc(C(=O)C2CCN(CC(=O)Nc3ccccc3N3CCOCC3)CC2)cc1,n,7.3µM,u,u,u,n
O=C(Nc1ccccc1N1CCOCC1)c1ccc([N+](=O)[O-])o1,n,n,n,n,u,-92
CCCc1[nH]n(-c2nc3ccccc3s2)c(=O)c1C=NCCCN(CC)CC,20µM,n,u,n,n,n
Cc1cccc(NC(=O)CSc2nnc(-c3ccco3)n2CC2CCCO2)n1 (stereo not drawn),n,n,n,n,n,n
CC(C)Cc1ccc(/C=C/C(=O)NC2CC2)cc1,u,u,u,16µM,n,n
